Hit rate of the full screen: of about 52,000 compounds, about 4,300 (8.3%) were called active. Rule as the data show it: active = survival mostly below about 52% (no sharp cut-off); inactive = mostly above about 56%. Many of the other results were omitted from the sample, so actives are more common in it than they were.

The subject of the assay is DeltatarO mutant. As to the kind of experiment: growth inhibition of S. aureus wild type versus tarO mutant, primary screen, teichoic acid synthesis inhibitors, RN4220, OD600 (AID 463173). As to conditions: OD600, 18 h, hits give low values, screened at 18.75 µg/mL (by protocol).
Turning to `COc1ccc(/C=C/c2nc(C#N)c(NCCc3ccc(OC)c(OC)c3)o2)cc1OC`, the survival is 95% (inactive).
In the case of `CC1=C(C(=O)Nc2ccccc2)C(c2cccn2C)n2ncnc2N1` (stereo not given), the survival is 95% (inactive).
Under `COC(=O)c1c(NC(=O)COc2ccc(Cl)cc2)sc(C)c1C` stands 67% (inactive); under `Cc1cccc(-c2cc(NC(=O)COc3ccccc3F)n(-c3ccccc3)n2)c1`, 86% (inactive).
The result for `Cc1ccn2c(Nc3ccc4c(c3)OCO4)c(-c3ccc(N(C)C)cc3)nc2c1` reads 101% (inactive).
Consider `COc1ccc(OC)c(CNC(=O)c2cc3ccc4cccnc4c3[nH]2)c1`, for which the survival is 112% (inactive).
The result for `CCOC(=O)c1cc(-c2ccccc2)n(CC(=O)NC(C)c2ccccc2)c1C` (stereo not given) reads 91% (inactive); that for `CCc1c(C)nc2cc(-c3cc(OC)cc(OC)c3)nn2c1NCCO`, 95% (inactive); that for `O=C(Nc1cccc(OC(=O)c2ccco2)c1)c1ccccc1`, 58% (inactive).
Under `CCc1nnc(NC(=O)c2ccc(S(=O)(=O)N3CCc4ccccc4C3)cc2)s1` stands 83% (inactive).
Consider `Cc1cccc(NC(=O)Cn2c(=O)c3cccn3c3ccccc32)c1C`, for which the survival is 43% (active).
As for `O=C(CNCC1CCCO1)NCc1ccco1` (stereo not given), the survival was 97% (inactive).
Turning to `O=C(NCCc1ccccc1)c1cc(-c2ccc(Cl)c(Cl)c2)on1`, the survival is 57% (inactive).
As to `Cc1cccc(C)c1NC(=O)C(c1ccccc1)N(Cc1ccco1)C(=O)Cn1nnc2ccccc21` (stereo not given), the survival is 74% (inactive).
For `CCS(=O)(=O)c1ncc(Cl)c(C(=O)Nc2ccc(S(=O)(=O)N(C)c3ccccc3)cc2)n1`, the survival was 0% (active).
As for `Cc1ccc(C2=NN(CC(=O)NCCCN(CC(C)C)CC(C)C)C(=O)CC2)cc1`, the survival was 83% (inactive).
Under `CC(C)(C)C1CCc2nc(NC(=O)COc3ccccc3[N+](=O)[O-])sc2C1` (stereo not given) stands 106% (inactive); under `O=C(NCCCN1CCOCC1)c1ccc2c(c1)N(Cc1ccccc1)C(=O)c1ccccc1S2`, 98% (inactive).
Under `COc1ccccc1NC(=O)c1ccccc1NC(=O)c1ccccc1` stands 20% (active); under `CCOc1ccc(C(C)C)cc1S(=O)(=O)Nc1cccc(-c2ccc(N3CCOCC3)nn2)c1`, 87% (inactive); under `CCCCOC(=O)c1ccc(NS(=O)(=O)c2c(C)nc3scc(C)n3c2=O)cc1`, 43% (active).
Under `O=c1oc2ccccc2c(N2CCN(c3ccc(F)cc3)CC2)c1CN1CCCC1` stands 100% (inactive); under `CC(C)(C)c1ccc(C2Sc3ccccc3NC3=C2C(=O)c2ccccc23)cc1` (stereo not given), 98% (inactive); under `CCOC(=O)c1sc(NC(=O)/C=C/c2ccc(C(C)C)cc2)c(C(=O)OCC)c1C`, 52% (inactive).
With `Cc1cc(C)c(NC(=O)CSc2nc3ccccc3nc2N2CCCCC2)c(C)c1`, the survival was 39% (active).
The result for `CN(CC(=O)O)Cc1nc2ccccc2[nH]1` reads 103% (inactive); that for `CCOc1cc(C2C(C(=O)Nc3ccccc3)=C(C)Nc3ncnn32)cc(Br)c1O` (stereo not given), 102% (inactive).
Regarding `CCC(=O)Nc1sc2c(c1C(=O)Nc1ccc(OC)cc1)CCC(C(C)(C)C)C2` (stereo not given), the survival is 13% (active).
On to `Cc1cccc(-c2nc3c4ccccc4nc(NCc4ccc(Cl)cc4)n3n2)c1`, for which the survival was 44% (active).
The result for `O=C(Cn1cnc2scc(-c3ccccc3)c2c1=O)NCc1ccco1` reads 60% (inactive).
The result for `CC1CCc2onc(C(=O)N3CCN(c4ccccc4)CC3)c2C1` (stereo not given) reads 117% (inactive); that for `CCCC1=Nc2cc(C(=O)N3CCC(C(=O)OCC)CC3)ccc2Sc2ccccc21`, 79% (inactive).
Under `COc1cc(NC(=O)N2CCC3(CC2)Nc2cc(F)ccc2-n2cccc23)cc(OC)c1OC` stands 105% (inactive); under `c1ccc(Nc2nc(N3CCCCC3)nc(N3CCCCC3)n2)cc1`, 106% (inactive).
Take `Cc1ccc(CNC(=O)CCCCn2c(=O)c3ccccc3n(Cc3ccc(Cl)cc3)c2=O)cc1`: the survival was 105% (inactive).
Under `Cc1ccc(C(=O)COC(=O)c2cccc(NC(=O)c3ccc(Cl)cc3Cl)c2)cc1` stands 61% (inactive); under `CCOC(=O)N1CCC(NC(=O)c2cnn(-c3ccc(C)cc3C)c2C2CCN(C(=O)OC(C)(C)C)CC2)CC1`, 124% (inactive); under `CSc1cccc(NC(=O)Cn2nc(C)c3sc4ccccc4c3c2=O)c1`, 83% (inactive).
Take `CC(C)(C)OC(=O)N1CCC(c2c(C(=O)N3CCN(c4ncccn4)CC3)cnn2-c2ccc(F)cc2)CC1`: the survival was 17% (active).
Under `O=c1c2sccc2n(Cc2cc(=O)n3ccccc3n2)c(=O)n1-c1cccc(C(F)(F)F)c1` stands 52% (inactive).
Regarding `CCc1ccc(NCc2cc3ccc(OC)cc3n(CC(=O)Nc3ccccc3C)c2=O)cc1`, the survival is 83% (inactive).
Turning to `Cc1cccc(-n2c3nc(=O)n(C)c(=O)c-3cc3ccc(Cl)cc32)c1C`, the survival was 81% (inactive).
The result for `COc1cc(Cl)c(C)cc1NC(=O)CCc1c(C)nc2c3cccnc3nn2c1C` reads 87% (inactive); that for `Oc1c(C(c2ccccc2)N2CCC3(CC2)OCCO3)sc2nc(-c3ccco3)nn12` (stereo not given), 69% (inactive); that for `COc1ccccc1Cn1ccn(Cc2c(F)cccc2Cl)c(=O)c1=O`, 110% (inactive).
Consider `CCCCCOC(=O)CSc1ncnc2sc3c(c12)CCC(C)C3` (stereo not given), for which the survival was -4% (active).
Under `CCOC(=O)c1c(NC(=O)c2cc(OC)c(OC)c(OC)c2)sc2c1CCCC2` stands 81% (inactive).
As for `Cc1cc(C(=O)NCc2ccccc2)c2c(C)nn(-c3cccc(F)c3)c2n1`, the survival is 55% (inactive).
On to `Cc1ccc2nc(-c3ccncc3)c(Nc3ccccc3C)n2c1`, for which the survival is 103% (inactive).
For the molecule `CC(C)OCCCNC(=O)CSc1c2c(nc3ccc(Cl)cc13)CCCC2`, the survival was 71% (inactive).
Under `CC1CCN(C(=O)Cn2cc(SCc3ccccc3)c3ccccc32)CC1` stands 46% (inactive); under `COc1ccccc1-c1cc(C(=O)Nc2c(C)nn(Cc3ccc(Cl)cc3)c2C)no1`, 29% (active); under `Cc1ccc(OCCCCn2c(CCNC(=O)C(C)(C)C)nc3ccccc32)cc1`, 42% (active).
The result for `Cc1ccc(CNC(=O)C(=O)NCC(c2cccnc2)N2CCN(c3ccc(F)cc3)CC2)cc1` (stereo not given) reads 73% (inactive).
Under `Cc1ccccc1CNC(=O)C(=O)NCC(c1ccc2c(c1)OCO2)N1CCOCC1` (stereo not given) stands 87% (inactive); under `COc1ccc(NC(=O)CSc2nc3ccccc3n2CC(=O)N(C)c2ccc(F)cc2)cc1`, 87% (inactive).
With `COC(=O)c1sc(N2C(=O)c3oc4cc(C)c(C)cc4c(=O)c3C2c2ccccc2F)nc1C` (stereo not given), the survival was 70% (inactive).
Regarding `CCOc1ccccc1C1C(C(=O)Nc2ccccc2OC)=C(C)Nc2nc3ccccc3n21` (stereo not given), the survival was 59% (active).
For the molecule `CCCCOc1ccc(C(=O)N(Cc2nc(-c3ccc(Cl)cc3)no2)C(C)C)cc1`, the survival was 59% (inactive).
For `COc1cc(OC)c(Nc2c3c(nc4nc(-c5cccs5)nn24)CCCC3)cc1Cl`, the survival is 89% (inactive).
Under `CN(C)c1ccc(CNC(=O)CN2C(=O)CSc3ccc(S(=O)(=O)N4CCCC4)cc32)cc1` stands 80% (inactive); under `Cc1ccc(-n2nc3c(N4CCC(C(=O)NC5CCCCC5)CC4)nnc(C)c3c2C)cc1`, 81% (inactive); under `COc1cccc(-n2c(SCC(=O)Nc3cccc(Cl)c3)nc3c(oc4ccccc43)c2=O)c1`, 85% (inactive).
The result for `CNC(=O)CN1C(=O)COc2ccc(S(=O)(=O)N3CCCCCC3)cc21` reads 91% (inactive); that for `CCOC(=O)c1ccc(NC(=O)c2cccc3c(=O)c4c([nH]c23)CCCC4)cc1`, 60% (inactive); that for `CCOc1ccccc1CN(CCc1ccc2c(c1)OCO2)Cc1ccccn1`, 77% (inactive).
Consider `CCOC(=O)c1noc2nc(C)n(CC(=O)Nc3cccc(OC)c3)c(=O)c12`, for which the survival is 108% (inactive).
The result for `COc1ccc(OCC(=O)OC2CCN(C)CC2)cc1` reads 112% (inactive); that for `Cc1cccc(NC(c2cccc(Cl)c2)c2ccc3cccnc3c2O)n1` (stereo not given), 2% (active).
Under `CCCCOc1ccc(Cn2c(=O)sc3ccccc32)cc1` stands -1% (active).
For the molecule `CCOc1ccc(C(CC(=O)Nc2cc(C)c(Cl)cc2OC)N2Cc3ccccc3C2=O)cc1OC` (stereo not given), the survival was 70% (inactive).
For `CCn1c2ccccc2c2cc(CN3CCN(Cc4cc(OC)c(O)c(OC)c4)CC3)ccc21`, the survival was 43% (active).
In the case of `CCOCCc1nn2c(=O)cc(COC(=O)COc3ccccc3Cl)nc2s1`, the survival is 88% (inactive).
Turning to `COc1cc(OC)c(NC(=O)Cn2cnc3sc(C)c(S(=O)(=O)N4CCN(C)CC4)c3c2=O)cc1Cl`, the survival is 157% (inactive).
The result for `Cn1ncc2nc(SCC(=O)Nc3ccc(Br)cc3F)n(Cc3ccccc3)c(=O)c21` reads 29% (active).
As to `CCN1C(C(=O)c2ccccc2)=C(OC(=O)c2ccc(Cl)cc2)c2ccccc2S1(=O)=O`, the survival is 50% (inactive).
For the molecule `CC(=O)c1ccc(S(=O)(=O)Nc2ccc(-c3cn4c(C)csc4n3)cc2)cc1`, the survival is -5% (active).
`O=C(CSc1nc(Nc2ccc(F)cc2)c2ccccc2n1)c1ccc(F)cc1`: the survival is 124% (inactive).
Take `C[N+](C)(C)CCNC(=O)c1ccc(/C=N/O)nc1`: the survival was 81% (inactive).
Under `CCCCS(=O)(=O)c1oc(-c2cccs2)nc1S(=O)(=O)c1ccc(F)cc1` stands 56% (inactive).
As for `CCOc1ccc(NC2SC(=O)N(Cc3ccccc3)C2=O)cc1` (stereo not given), the survival was 42% (active).
Turning to `CCOc1ccc(S(=O)(=O)N(CC(=O)Nc2ccc(OC)c(Cl)c2)c2ccccc2)cc1`, the survival is 75% (inactive).
`COc1cccc(NC(=O)CCS(=O)(=O)c2ccc3c(c2)oc(=O)n3C)c1`: the survival was 89% (inactive).
Consider `COc1ccc(-c2cc(-c3ccccc3)nc(SCC(=O)Nc3ccccc3F)c2C#N)cc1`, for which the survival is 140% (inactive).
Consider `CC(C(=O)Nc1ccccc1C(F)(F)F)n1nc(-c2ccccc2)c2c(c1=O)CCCC2` (stereo not given), for which the survival was 30% (active).
Under `COc1ccc(Cl)cc1NC(=O)c1c(NCc2sccc2C)sc2c1CCCC2` stands 71% (inactive).
As for `Cc1ccc(C)c(NC(=O)CSc2c3c(nc4ccc(Cl)cc24)CCCC3)c1`, the survival was 53% (inactive).
Under `CCCC12CCC(C(=O)O)(CC1)CC2` stands 83% (inactive); under `COc1cc2c(cc1NC(=O)COc1ccc(Br)cc1)oc1ccccc12`, 72% (inactive); under `CCN(CC)c1ccc2c(c1)OC(N)=C(C#N)C2c1cccc(F)c1` (stereo not given), 2% (active).
With `CCC(Cn1nnc2ccccc2c1=O)NC(=O)Nc1ccc(C)cc1C` (stereo not given), the survival is 44% (active).
Under `CCOC(=O)c1c(-c2ccccc2)oc2cc(Br)c(OCc3ccccc3)cc12` stands 36% (active); under `COc1ccc(-c2nc(SCC(=O)NCCc3ccc(OC)c(OC)c3)n[nH]2)cc1`, 88% (inactive).
The result for `Cc1ccc(NC(=O)Cn2c(=O)n(Cc3nc(-c4ccccc4)no3)c(=O)c3cc4c(cc32)OCO4)c(C)c1` reads 62% (inactive); that for `CC(C)Sc1ncc(Cl)c(C(=O)N(Cc2ccc(F)cc2)C2CCS(=O)(=O)C2)n1` (stereo not given), 76% (inactive).

Source of the values: PubChem BioAssay AID463173 (ICCB-Longwood Screening Facility, Harvard Medical School, 2010).
